Data from PubChem BioAssay (NCATS).
Results filed as inconclusive are left out. The source made the active and inactive calls. Calls come from the whole dose curve; as a rule, active = well fitted cell-killing curve with a large enough effect; inconclusive = small, poorly fitted or top-dose-only effect; inactive = flat fitted curve, though single readings scatter.

Test: qHTS of pediatric cancer cell lines to identify multiple opportunities for drug repurposing: Confirmatory screen for A673 cells (AID 1347110);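 note: cells exposed to compound for 48 h before the viability read; nearly all actives have a fitted effect of over 65% in size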
Details: A673 Ewing sarcoma cell viability; series mostly up to 45.9 µM
Outline: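 Forty-eight-hour viability assay. Follow-up compounds ran at 11-point dilutions; positive control bortezomib at 2.3 uM final, neutral control DMSO.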
Potency is the fitted concentration of half-maximal effect.

Row | Structure (SMILES) | Potency
1 | Cc1csc(-c2nnc(Nc3ccc(Oc4ncccc4-c4ccnc(N)n4)cc3)c3ccccc23)c1 | 9.27 µM (active)
2 | Nc1[nH]nc2nnc(-c3c(-c4ccccc4)nn4ccccc34)cc12 | 13.1 µM (active)
3 | CC[C@H](NC(=O)[C@H](C)NC)C(=O)N1C[C@@H](O)C[C@H]1Cc1c(-c2[nH]c3cc(F)ccc3c2C[C@H]2C[C@H](O)CN2C(=O)[C@H](CC)NC(=O)[C@H](C)NC)[nH]c2cc(F)ccc12 | 7.37 µM (active)
4 | COC(=O)Nc1ccc(-c2nc(N3CCOCC3)c3cnn(C4CCN(C(=O)OC)CC4)c3n2)cc1 | 2.93 µM (active)
5 | CC(C)CN(C[C@@H](O)[C@H](Cc1ccccc1)NC(=O)O[C@H]1CO[C@H]2OCC[C@H]21)S(=O)(=O)c1ccc(N)cc1 | inactive
6 | CON(C)C(=O)N1N=C(c2cc(F)ccc2F)S[C@]1(CCCN)c1ccccc1 | 0.0104 µM (active)
7 | CC1(COc2ccc3c(c2)ncn3-c2ccc3cccc(N4CCC(N)CC4)c3n2)COC1 | 7.37 µM (active)
8 | COc1cc2nccc(Oc3ccc(NC(=O)Nc4cc(C)on4)c(Cl)c3)c2cc1OC | 18.5 µM (active)
9 | CNC(=O)[C@H](CC1=CN=C2C=CCC=C12)NC(=O)[C@@H](CC(=O)NO)CC(C)C | 14.7 µM (active)
10 | CN(C)CCN(C)C(=O)c1ccc(NC(=O)Nc2ccc(-c3nc(N4CCOCC4)c4ccn(CC(F)(F)F)c4n3)cc2)cc1 | 0.293 µM (active)
11 | CC(C)n1c(C=C[C@H](O)C[C@H](O)CC(=O)O)c(-c2ccc(F)cc2)c2ccccc21 | 4.65 µM (active)
12 | CN(C(Cc1ccc(OS(=O)(=O)c2cccc3cnccc23)cc1)C(=O)N1CCN(c2ccccc2)CC1)S(=O)(=O)c1cccc2cnccc12 (stereo unspecified) | inactive
13 | C[C@H](c1ccc(F)cc1CCCC(=O)O)N(c1cc(F)ccc1F)S(=O)(=O)c1ccc(Cl)cc1 | inactive
14 | CCC(c1ccc(O)cc1)C(CC)c1ccc(O)cc1 (stereo unspecified) | inactive
15 | O=C(c1ccc(F)c(F)c1Nc1ccc(I)cc1F)N1CC(O)([C@H]2CCCCN2)C1 | 26.1 µM (active)
16 | Nc1ccn([C@@H]2O[C@H](CO)[C@@H](O)[C@H]2O)c(=O)n1 | 0.657 µM (active)
